# Laboratory results taken from PubChem BioAssay (NCATS).
# Inconclusive results are not listed. Where a call stands in place of a potency, no number is given. The source made the active and inactive calls. Calls follow the shape of the dose curve; as a rule, active = well fitted cell-killing curve with a large enough effect; inconclusive = small, poorly fitted or top-dose-only effect; inactive = flat fitted curve, though single readings scatter.
# Test: qHTS of pediatric cancer cell lines to identify multiple opportunities for drug repurposing: Primary screen for U-2 OS cells (AID 1347096); also: nearly all actives have a fitted effect of over 50% in size
# Conditions: U-2 OS viability, CellTiter-Glo luminescence, 48 h; series mostly up to 46 µM
# Description: Drug repurposing or repositioning has been offered as a strategy for drug development in oncology programs. This approach has special potential for childhood cancers and other rare or orphan diseases, where the expected return on new drug development has been a disincentive to pharmaceuticals.
# In this project we exploit the poly-pharmacology of drugs to discover new indications via phenotypic screening of a panel of 19 well-characterized cell lines derived from solid tumors seen in children and adolescents. The goal is to identify approved drugs with previously unrecognized anticancer properties that has the potential to reveal new mechanisms and biological processes involved in carcinogenesis or drug resistance. We employed a titration-based paradigm (quantitative high-throughput screening or qHTS), where all compounds were tested at multiple concentrations for their effect on cell viability. Concentration-response curves (CRCs) were derived directly from the primary screen, and both potency and efficacy values were used to identify compounds with robust bioactivity profiles. We screened the NIH Chemical Genomics Center (NCGC) Pharmaceutical Collection (NPC) and Mechanism Interrogation Plate (MIPE) small molecule collections of approved and investigational compounds against these cell lines; and measured metabolically active cells after 48 hours of compound treatment as a proxy for cell viability.
# Assay Submitter: Nathalia J. Martinez, National Center for Advancing Translational Sciences, National Institutes of Health, Rockville, MD, USA; email: natalia.martinez@nih.gov
# [1] Shen, M et al. Quantitative high-throughput phenotypic screening of pediatric cancer cell lines identifies multiple opportunities for drug repurposing. Oncotarget 2017 Dec 19;9(4):4758-4772. PMID 29435139.
# The cells were obtained from University of North Carolina (UNC), Pediatric Preclinical Testing Program (PPT), and Coriell Institute (CI).
# qHTS cell viability assay:
# Cells were assayed in growth media at a density of 500-1,000 cells/well. Five microliters of cells were dispensed into 1,536-well, white, solid-bottom, TC-treated plates (Greiner Bio One) using a multidrop dispenser and incubated at 37 degrees C, 5% CO2, under a humidified atmosphere for 5 hours. Twenty-three nanoliters of compounds and controls (neutral control DMSO or positive control bortezomib at final concentration of 2.3 µM) were subsequently transferred by Kalypsys pintool. For primary screens, the MIPE collection was tested at 11-point dilutions (final concentrations range from 0.78 nM to 46 µM) and the NPC collection at 8-point dilutions (final concentrations range from 0.59 nM to 46 µM). Compounds tested in follow-up screens were assayed at 11-point dilutions. Cells were incubated for 48 hours, followed by addition of 3 µL of CellTiter-Glo (Promega). After a 15 min incubation at room temperature, samples were analyzed for luminescence intensity using a ViewLux High-throughput CCD imager equipped with clear filters.
# Potency is read from the fitted curve at half-maximal effect.
row,Compound,Potency
1,O=C1CCCc2c(O)cccc21,inactive
2,CCc1cc2cc(OC)c(OC)cc2c(Cc2ccccc2)n1,inactive
3,CCN(CC)CCN,inactive
4,Cc1nc2n(c(=O)c1CCN1CCC(C(=O)c3ccc(F)cc3)CC1)CCS2,inactive
5,CC(NC(CCc1ccccc1)C(=O)O)C(=O)N1C(=O)N(C)CC1C(=O)O (stereo not given),inactive
6,CCC(C(=O)OCCN1CCOC(c2ccccc2)C1C)c1ccccc1 (stereo not given),inactive
7,CCOC(=O)NNc1nncc2ccccc12,inactive
8,Cc1cc2nc3ccc(=[N+](C)C)cc-3sc2cc1N,21.1 µM (active)
9,CC(=O)N(c1onc(C)c1C)S(=O)(=O)c1ccc(N)cc1,inactive
10,CNC[C@H](O)[C@@H](O)[C@H](O)[C@H](O)CO,inactive
11,CCc1cc(S(=O)(=O)O)c2cc(C(C)C)cccc1-2,inactive
12,CCOC(=O)N1CCC(Nc2ccc(Cl)cc2N)CC1,inactive
13,CCN1CCN(c2cc(-c3ccc(F)cc3)c3c(n2)CCCCCC3)CC1,inactive
14,Cc1onc(-c2ccccc2)c1C(=O)Cl,inactive
15,CCC1(c2cnc[nH]2)Cc2ccccc2C1,inactive
16,NC(=O)NC1N=C([O][Al])NC1=O (stereo not given),inactive
17,CC1(C)S[C@@H]2[C@H](NC(=O)C(c3ccccc3)S(=O)(=O)O)C(=O)N2[C@H]1C(=O)O (stereo not given in full),inactive
18,CN=C(N)NC(=O)Nc1c(C)cccc1C,inactive
19,CCC(=O)O[C@]1(C(=O)COC)[C@@H](C)C[C@H]2[C@@H]3CCC4=CC(=O)C=C[C@]4(C)C3(F)[C@@H](O)C[C@@]21C (stereo not given in full),inactive
20,N=C(N)c1ccc(OCCCOc2ccc(C(=N)N)cc2)cc1,inactive

row,Compound,Potency
1,CC(=O)N(CC(O)CO)c1c(I)c(C(=O)NCCO)c(I)c(C(=O)NCC(O)CO)c1I (stereo not given),inactive
2,O=P(O)(O)OCC(O)CO (stereo not given),inactive
3,CC(C)C(=O)Nc1cccc(C2CN3CCSC3=N2)c1 (stereo not given),inactive
4,COC(=O)c1c(Cl)c(Cl)c(C(=O)OC)c(Cl)c1Cl,inactive
5,O=C(O)c1[nH]n(-c2ccc(S(=O)(=O)O)cc2)c(=O)c1N=Nc1ccc(S(=O)(=O)O)cc1,inactive
6,COc1cc2c(cc1OC)C(=O)CC2,inactive
7,O=C(O)[C@@H](O)[C@H](O)[C@H](O)[C@@H](O)C(=O)O,inactive
8,Nc1cccc2c(N)cccc12,inactive
9,O=C1Nc2ccccc2C1(c1ccc(O)cc1)c1ccc(O)cc1,inactive
10,CC(=O)N1CCN(c2ccc(O)cc2)CC1,inactive
11,CC1CC(=O)NN=C1c1ccc(NCC(C)(C)NCC(O)COc2cc(Cl)ccc2C#N)cc1 (stereo not given),inactive
12,CC(=O)c1ccc(O)c(C(N)=O)c1,inactive
13,C=CCNc1nc(NCC=C)nc(N2CCN(C(c3ccc(F)cc3)c3ccc(F)cc3)CC2)n1,inactive
14,CCOC(=O)C(O)c1ccccc1 (stereo not given),inactive
15,CN1CCN(N)CC1,inactive
16,Cc1cc(O)c2c(O)c3c(O)cccc3cc2c1,inactive
17,OC[C@]1(O)OC[C@@H](O)[C@H](O)[C@@H]1O,inactive
18,CCCCCOc1ccccc1/C(=C\SC)n1ccnc1,inactive
19,CCCc1ccc(OCC(=O)N2CCN(C(=O)COc3ccc(CCC)cc3OC)CC2)c(OC)c1,inactive
20,Cc1cc(CCCOc2c(C)cc(-c3noc(C(F)(F)F)n3)cc2C)on1,inactive
